Assay results as given in PubChem BioAssay (Tox21).
Results filed as inconclusive are left out. Activity calls are given as the source filed them. Unless noted, calls follow the shape of the dose curve; as a rule, active = well fitted curve in the direction sought with a large enough effect in the repeat runs; inconclusive = weak or mixed curves; inactive = no such curve, though single readings can be large; an effect the other way counts as inactive or inconclusive.

How the values were obtained:
[1] = biological target: Thyrotropin receptor (Homo sapiens) (UniProt P16473); experiment: qHTS assay to identify small molecule agonists of the thyroid stimulating hormone receptor (TSHR) signaling pathway (AID 1224843; calls by dose curve; also: nearly all actives have a fitted effect of over 45% in size)
Thyrotropin receptor (Homo sapiens), sequence (P16473 whole entry, looked up): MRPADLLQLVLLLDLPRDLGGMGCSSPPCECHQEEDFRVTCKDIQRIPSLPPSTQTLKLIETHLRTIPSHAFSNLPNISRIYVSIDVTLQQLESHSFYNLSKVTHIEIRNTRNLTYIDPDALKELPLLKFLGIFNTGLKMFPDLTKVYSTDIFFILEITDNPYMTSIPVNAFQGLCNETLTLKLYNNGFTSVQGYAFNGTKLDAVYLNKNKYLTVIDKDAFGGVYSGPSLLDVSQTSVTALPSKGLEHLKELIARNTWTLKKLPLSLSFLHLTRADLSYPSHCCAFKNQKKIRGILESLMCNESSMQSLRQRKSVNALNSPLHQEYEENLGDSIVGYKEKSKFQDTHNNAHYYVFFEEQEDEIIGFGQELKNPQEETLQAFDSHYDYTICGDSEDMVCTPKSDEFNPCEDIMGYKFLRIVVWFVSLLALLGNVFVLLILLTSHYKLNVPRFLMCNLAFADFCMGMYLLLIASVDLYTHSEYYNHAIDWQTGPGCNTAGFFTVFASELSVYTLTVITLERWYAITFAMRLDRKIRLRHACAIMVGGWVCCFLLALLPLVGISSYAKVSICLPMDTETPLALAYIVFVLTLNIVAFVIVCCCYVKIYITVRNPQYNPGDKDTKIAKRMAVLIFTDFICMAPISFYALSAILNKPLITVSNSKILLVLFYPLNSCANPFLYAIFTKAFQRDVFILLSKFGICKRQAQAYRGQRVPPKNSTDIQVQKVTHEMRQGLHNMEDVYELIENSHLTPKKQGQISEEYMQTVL
Outline: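 Cell line HEK293 with TSHR; density 800/well. Exposure 30 min RT. Readout HTRF cAMP (cAMP-d2/anti-cAMP-cryptate), 1 h RT before reading.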

[2] = qHTS assay to identify small molecule agonists of the hypoxia (HIF-1) signaling pathway - cell viability counter screen (AID 1224844; calls by dose curve; also: nearly all actives have a fitted effect of over 50% in size)
Outline: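 ME-180 HRE-bla cells, 2,000/well, 0.5% dialyzed FBS; 5 hr settle, 17 hr compound at 37C/5% CO2; CCF4-AM reporter read first, then CellTiter-Glo luminescence after 30 min RT.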

[3] = qHTS assay to identify small molecule agonists of H2AX (AID 1224845; active = well fitted activation curve with a large enough effect in the signal ratio in the repeat runs, not every such curve was filed as active; the % refers to the signal ratio)
Outline: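 Wild-type CHO-K1 cells plated overnight, then exposed 3 hr at 37C to compounds at 15 concentrations (0.76% DMSO). Lysed, then HTRF anti-pH2AX(S139)-cryptate/anti-H2AX-d2 detection after 24 hr at room temperature; emissions 665 and 620 nm.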

[4] = qHTS assay to identify small molecule agonists of the hypoxia (HIF-1) signaling pathway (AID 1224846; active = well fitted activation curve with a large enough effect in the signal ratio in the repeat runs, not every such curve was filed as active; the % refers to the signal ratio)
Outline: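 Cell line: CellSensor HRE-bla ME-180; 2,000 cells/well; 0.5% dialyzed FBS; 5 h preincubation; DMSO compound pin transfer; 17 h, 37C, 5% CO2; CCF4-AM added; bla FRET signal scored for activation.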

[5] = qHTS RealTime-Glo MT Cell Viability Assay in HEK293 cells - 32 hour (AID 1224868); also: top concentration of the series differs between compounds; nearly all actives have a fitted effect of over 50% in size
Outline: (§1)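 Homogeneous bioluminescent viability format in HEK293 cells (600 cells/well). Following 5 h at 37 C/5% CO2, 23 nL compound was pintooled; the signal was measured repeatedly during 40 h incubation.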

[6] = A CellTox Green Cytotoxicity Assay to monitor cytotoxicity in HEK293 cells - 0 hour (AID 1224869); also: nearly all actives have a fitted effect of over 50% in size
Outline: (§2)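 Nonlytic real-time cytotoxicity: HEK293 + CellTox Green reagent plated, 5 h preincubation, pintool compound addition (23 nL in DMSO), 37 C for 40 h, fluorescence measured at successive time points.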

[7] = qHTS RealTime-Glo MT Cell Viability Assay in HepG2 cells - 40 hour (AID 1224870); also: nearly all actives have a fitted effect of over 50% in size
Outline: (§3)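 HepG2 cells mixed with RealTime-Glo MT reagents (NanoLuc plus cell-permeant prosubstrate) were seeded at 600 cells/well, incubated 5 h at 37 C/5% CO2, then pinned with compounds in DMSO; nonlytic luminescence tracked viability during 40 h treatment.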

[8] = A CellTox Green Cytotoxicity Assay to monitor cytotoxicity in HEK293 cells - 40 hour (AID 1224871); also: nearly all actives have a fitted effect of over 45% in size
Outline: as §2

[9] = qHTS RealTime-Glo MT Cell Viability Assay in HEK293 cells - 16 hour (AID 1224872)
Outline: as §1

[10] = qHTS RealTime-Glo MT Cell Viability Assay in HepG2 cells - 8 hour (AID 1224873); also: nearly all actives have a fitted effect of over 55% in size
Outline: as §3

[11] = qHTS RealTime-Glo MT Cell Viability Assay in HEK293 cells - 40 hour (AID 1224874); conditions: RealTime-Glo luminescence; max response: hits give low values; also: nearly all actives have a fitted effect of over 50% in size
Outline: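 Cells were seeded together with NanoLuc luciferase and a prosubstrate that viable cells reduce to a luciferase substrate. After a 5 h incubation at 37 C/5% CO2, compounds were added and luminescence was measured repeatedly during 40 h of treatment.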

[12] = A CellTox Green Cytotoxicity Assay to monitor cytotoxicity in HEK293 cells - 24 hour (AID 1224875); also: nearly all actives have a fitted effect of over 45% in size
Outline: as §2

[13] = A CellTox Green Cytotoxicity Assay to monitor cytotoxicity in HepG2 cells - 16 hour (AID 1224876); also: nearly all actives have a fitted effect of over 45% in size
Outline: (§4)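 Read-out is fluorescence of a cyanine dye excluded from live cells that stains DNA of dead HepG2 cells, with signal proportional to cytotoxicity. Plates were read at 0, 8, 16, 24, 32 and 40 h after compound addition.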

[14] = qHTS RealTime-Glo MT Cell Viability Assay in HepG2 cells - 32 hour (AID 1224877); also: nearly all actives have a fitted effect of over 55% in size
Outline: (§5)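 Cell number in HepG2 cultures estimated from NanoLuc luminescence generated by metabolic reduction of a prosubstrate by living cells. The homogeneous, nonlytic format allowed repeated reads at 0, 8, 16, 24, 32 and 40 h of compound exposure.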

[15] = A CellTox Green Cytotoxicity Assay to monitor cytotoxicity in HepG2 cells - 24 hour (AID 1224878); also: nearly all actives have a fitted effect of over 45% in size
Outline: as §4

[16] = qHTS assay to identify small molecule agonists of H2AX - cell viability counter screen (AID 1224847; calls by dose curve; also: top concentration of the series differs between compounds; nearly all actives have a fitted effect of over 30% in size)
Outline: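 After overnight plating of 1000 CHO-K1 cells per well, a 15-concentration compound series was applied for 3 hr at 37C. Luminescence from CellTiter-Glo, read following 30 min at room temperature, reflected cell viability.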

[17] = A CellTox Green Cytotoxicity Assay to monitor cytotoxicity in HepG2 cells - 40 hour (AID 1224879); also: nearly all actives have a fitted effect of over 40% in size
Outline: as §4

[18] = qHTS RealTime-Glo MT Cell Viability Assay in HepG2 cells - 24 hour (AID 1224867); also: nearly all actives have a fitted effect of over 50% in size
Outline: as §5

[19] = qHTS assay to identify small molecule agonists of the estrogen related receptor (ERR) signaling pathway from Tox21 library (AID 1224849; calls by dose curve; also: nearly all actives have a fitted effect of over 15% in size); conditions: ERR reporter cell line, ONE-Glo luciferase, 18 h; at 92.4 µM (top of the series) unless noted
Outline: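 ERR cells, 6 h pre-incubation 37 C/5% CO2; cpd in DMSO pinned; 18 h 37 C; ONE-Glo added, 30 min RT; luminescence read. Agonist mode, qHTS.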

[20] = qHTS assay to identify small molecule antagonists of the estrogen related receptor (ERR) signaling pathway from Tox21 library (AID 1224848); also: nearly all actives have a fitted effect of over 50% in size
Outline: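 Screening used an ERR reporter line supplied by NTP, exposed for 18 h at 37 C to library compounds delivered in DMSO. Signal was luciferase luminescence developed with ONE-Glo at room temperature for 30 min.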
% is scaled to controls: 0 for no effect and ±100 for the full control effect.

CO[Si](C)(OC)OC
inactive: Potency [1] | Potency [2] | Potency [3] | outcome [4] | Potency [5] | Potency [6] | Potency [7] | Potency [8] | Potency [9] | Potency [10] | max response [11] 2.67% | Potency [12] | Potency [13] | Potency [14] | Potency [15]

CCCCN(CCCC)CCCOC(=O)c1ccc(N)cc1
inactive: Potency [1] | Potency [2] | Potency [3] | Potency [16] | Potency [5] | Potency [6] | Potency [7] | Potency [8] | Potency [9] | Potency [10] | max response [11] -19.3% | Potency [12] | Potency [14] | Potency [15] | Potency [17]

CN1CCN(c2c(F)cc3c(=O)c(C(=O)O)cn4c3c2OCN4C)CC1
inactive: activation [1] -2.64% [at 19 µM] | activity change, negative = cytotoxicity [2] 3.62% [at 15.8 µM] | activation (H2AX phosphorylation) [3] -2.48% [at 31.6 µM] | activation [4] -0.337% [at 15.8 µM] | activity change, negative = cytotoxicity [18] 3.52% [at 15.8 µM] | activity change, negative = cytotoxic [5] 1.18% [at 15.8 µM] | cytotoxicity [6] -13.4% [at 15.8 µM] | activity change, negative = cytotoxic [7] -3.22% [at 15.8 µM] | cytotoxicity increase [8] -7.47% [at 15.8 µM] | activity change, negative = cytotoxicity [9] 1.07% [at 15.8 µM] | viability change, negative = cytotoxic [10] 8.52% [at 15.8 µM] | max response [11] 2.93% | activity change [12] -4.87% [at 15.8 µM, hits give high values] | cytotoxicity increase [13] -5.53% [at 15.8 µM] | activity change, negative = cytotoxic [14] -0.186% [at 15.8 µM] | cytotoxicity [15] -1.37% [at 15.8 µM] | cytotoxicity increase [17] -7.78% [at 15.8 µM]

COC(=O)c1cc(S(N)(=O)=O)ccc1OC
inactive: Potency [1] | Potency [2] | outcome [4] | Potency [16] | activity change, positive = activation [19] -0.548% [at 42.5 µM] | Potency [18] | Potency [5] | Potency [6] | Potency [7] | Potency [9] | Potency [10] | max response [11] 7.1% | Potency [12] | Potency [13] | Potency [14] | Potency [15] | Potency [17]

Cc1cc(O)c2c(O)c3c(O)cccc3cc2c1
inactive: Potency [1] | Potency [2] | Potency [3] | outcome [4] | Potency [18] | Potency [5] | Potency [6] | Potency [7] | Potency [8] | Potency [9] | Potency [10] | Potency [13] | Potency [14] | Potency [15] | Potency [17]

COc1ccc(CCC(=O)c2c(O)cc(O[C@@H]3O[C@H](CO)[C@@H](O)[C@H](O)[C@H]3O[C@@H]3O[C@@H](C)[C@H](O)[C@@H](O)[C@H]3O)cc2O)cc1O
inactive: Potency [1] | Potency [2] | outcome [4] | Potency [16] | Potency [20] | activity change, positive = activation [19] 1.69% | Potency [18] | Potency [5] | Potency [6] | Potency [7] | Potency [8] | Potency [9] | Potency [10] | Potency [12] | Potency [13] | Potency [14] | Potency [15] | Potency [17]

Nc1ccc(S(=O)(=O)O)c(N)c1
inactive: Potency [1] | Potency [2] | outcome [4] | Potency [16] | Potency [20] | Potency [5] | Potency [6] | Potency [7] | Potency [9] | Potency [10] | max response [11] -8.29% | Potency [13] | Potency [14] | Potency [15] | Potency [17]

CC(=N\O)/C(C)=N/O
inactive: Potency [1] | Potency [2] | Potency [3] | Potency [16] | Potency [18] | Potency [5] | Potency [6] | Potency [7] | Potency [8] | Potency [9] | Potency [10] | max response [11] -18.2% | Potency [12] | Potency [13] | Potency [14] | Potency [15] | Potency [17]

CCCCCCOC(=O)CCCCCCCC(=O)OCCCCCC
inactive: Potency [1] | Potency [2] | Potency [3] | outcome [4] | Potency [18] | Potency [5] | Potency [6] | Potency [7] | Potency [9] | Potency [10] | max response [11] 1.87% | Potency [12] | Potency [13] | Potency [14] | Potency [15] | Potency [17]

O=C1NCCN1
inactive: Potency [1] | Potency [2] | outcome [4] | Potency [16] | activity change, positive = activation [19] 2.98% | Potency [18] | Potency [5] | Potency [6] | Potency [7] | Potency [9] | Potency [10] | max response [11] 4.04% | Potency [13] | Potency [14] | Potency [15] | Potency [17]
